In ChEMBL document CHEMBL3988442, “University of Dundee, Small-Polar-MMV Screening Library” (2021):
Hit rate of the full screen: of about 48,000 compounds, about 13,000 (27%) showed an effect of 50% or more. The list shows a part of the results.

tested on: Wolbachia pipientis; assay: Anti-Wolbachia Cell-Based Screen; format: functional; parameters: scale not given: in the data most compounds retested in dose-response had high values; conditions: 5 µM

Row | SMILES | Percent Effect [%]
1 | Cc1ccnc(NCCNC(=O)C2CC3(CCNCC3)CN2C)c1 (stereo unspecified) | 2.033
2 | O=C(O)C(F)(F)F.O=C(O)C(F)(F)F.c1ccc(CN2C[C@@H]3COC[C@]3(COCC3CCOCC3)C2)nc1 | 9.184
3 | Cc1cnc(N2CC[C@H]3[C@H](C[C@@H](CN(C)C)N3C)C2)nc1.O=C(O)C(F)(F)F.O=C(O)C(F)(F)F.O=C(O)C(F)(F)F | -11.75
4 | CN(C)C(=O)N1CCCC2(CCN(Cc3ccncc3)C2)C1 (stereo unspecified) | -11.09
5 | Cc1cc(NC2CC3(CCN(Cc4csc(C)n4)C3)C2)ncn1 (stereo unspecified) | 114
6 | COC[C@@H]1CCC[C@]12CN(Cc1cccc(C)n1)CCO2.O=C(O)C(F)(F)F.O=C(O)C(F)(F)F | 6.622
7 | O=C(O)C(F)(F)F.O=C(O)C(F)(F)F.O=C1NCC[C@]12CN(Cc1ccncc1)C[C@H]2c1ccccc1 | 4.919
8 | Cc1n[nH]c2c1C(c1ccc3c(c1)OCO3)SCC(=O)N2 (stereo unspecified) | 118.8
9 | CC(C)NC(=O)N1CCOC2(CNC2)C1 | 2.797
10 | CN(Cc1cncnc1)[C@H]1CN(Cc2ccco2)[C@@H]2CCCO[C@@H]21 | -12.03
11 | O=C(O)C(F)(F)F.O=C(O)C(F)(F)F.c1cncc(OC[C@@]23CCC[C@@H]2CN(C2CCOCC2)C3)c1 | 96.07
12 | Cl.Cl.c1ccc(COC[C@@H]2CCC[C@@]23CNCCO3)nc1 | 92.25
13 | CC(C)c1nc(CC(=O)N2CCN(C)CC2c2ccccc2)cs1 (stereo unspecified) | 13.34
14 | CN(C)c1ncc2c(n1)C1(CCN(Cc3cccnc3)C1)COC2 (stereo unspecified) | -5.079
15 | CCN1CCN(c2ccc(C(=O)NCCOC)cc2F)CC1 | -17.47
16 | O=C(N[C@@H]1CN(Cc2ccccn2)[C@@H]2COC[C@@H]21)C1CCC1.O=C(O)C(F)(F)F | -10.37
17 | Nc1cnc(-c2cccc3c2CCNC3)cn1 | 7.253
18 | CCc1ccc(CN2CCN(C)c3ncccc3C2)o1.O=C(O)C(F)(F)F.O=C(O)C(F)(F)F | 45.7
19 | CN(CC1Cc2ccccc2CN1C)C(=O)Cc1cccs1 (stereo unspecified) | 4.108
20 | CCS(=O)(=O)NC[C@]12COC[C@H]1CN(Cc1cccnc1)C2.O=C(O)C(F)(F)F.O=C(O)C(F)(F)F | -8.022
21 | CN1CCCC(Cc2cncc(Br)c2)CC1 (stereo unspecified) | -8.172

Row | SMILES | Percent Effect [%]
22 | CN1CCC(N2CCN3C(=O)NC[C@H]3C2)CC1 | -3.981
23 | c1cc(COC[C@@]23CCC[C@@H]2CN(C2CCOCC2)C3)ccn1 | 95.49
24 | CC(=O)NC[C@H]1C[C@@H]2CCN1C[C@@H]2c1cc(-c2cccs2)nn1C | -4.622
25 | Cn1ccc(CN2CCCC23CCNCC3)n1 | -9.611
26 | COc1cc(N2CCN(CC3CC3)c3nc(C)ccc3C2)ncn1 | 95.93
27 | COC[C@]12COC[C@H]1CN(Cc1cccnc1OC)C2 | 3.857
28 | Cc1cnc(N2CCN(C)c3ncccc3C2)nc1.O=C(O)C(F)(F)F | 1.496
29 | CCOCC(O)CN1CCN(C(=O)Cc2ccc(C)nc2)CC1 (stereo unspecified) | -10.97
30 | CN1CCN(S(=O)(=O)c2ccccc2)Cc2cccnc21.O=C(O)C(F)(F)F | 87.5
31 | COc1ccc(C2SCC(=O)Nc3ccsc32)cc1 (stereo unspecified) | 24.55
32 | CC(C)(C)n1cc(C2=CCN(CCc3ccccc3)CC2)cn1 | -9.314
33 | O=C1NCc2ccccc2CC12CCN(Cc1ccncc1Cl)C2 (stereo unspecified) | 100.7
34 | Clc1ccccc1CNC(Cn1cncn1)c1ccccc1 (stereo unspecified) | -5.969
35 | CCC(O)Cn1cc(C2=CCN(Cc3ccc(OC)cc3)CC2)cn1 (stereo unspecified) | -14.61
36 | N#Cc1cccc(N2CCOC3(CNCCOC3)C2)n1 (stereo unspecified) | -42.42
37 | CCS(=O)(=O)N1CCN(CC2CC2)c2ncccc2C1 | 115
38 | CN(C)C(=O)CN1C[C@@H]2OCCN(c3ncc(F)cn3)[C@@H]2C1 | 104.1
39 | O=C(NCCc1c[nH]cn1)c1ccccc1C1CCNC1 (stereo unspecified) | -4.788
40 | Cc1nc(C2(NCC(=O)NC(=O)NCC(F)(F)F)CCCCC2)no1 | 132.3
41 | Cc1cc(CN2C[C@@H]3CCCO[C@@H]3[C@H](N(C)C(C)C)C2)no1.O=C(O)C(F)(F)F.O=C(O)C(F)(F)F | -6.146
